Source: PubChem BioAssay (Tox21)
Records with an inconclusive call do not appear. Where a call stands in place of a potency, no number is given. Calls of active or inactive are those of the source. Calls come from the whole dose curve; as a rule, active = well fitted cell-killing curve with a large enough effect in the repeat runs; inconclusive = weak or mixed curves, or effect the other way; inactive = flat fitted curve, though single readings scatter.

Assay: qHTS RealTime-Glo MT Cell Viability Assay in HepG2 cells - 40 hour (AID 1224870); note: nearly all actives have a fitted effect of over 50% in size
Conditions: RealTime-Glo luminescence; series mostly up to 76.8 µM
Excerpt: National Center for Advancing Translational Sciences [NCATS]
NIH Chemical Genomics Center [NCGC]
U.S. Environmental Protection Agency [EPA]
National Institutes of Environmental Health Sciences [NIEHS]
National Toxicology Program [NTP]
U.S. Food and Drug Administration [FDA]
Measure of cell viability is critical in the cell-base assay. Analysis of cell viability is necessary for the characterization of cell responses to cytotoxic drugs and environmental stress. A RealTime-Glo MT Cell Viability Assay to monitor cell viability in real time of continues cell culture during 40 hours of compound treatment was used to screen Tox21 10K library compounds in HepG2 cells. The RealTime-Glo MT Cell Viability Assay is a nonlytic, homogeneous, bioluminescent method to measure cell viability in real time using a simple, plate-based method. The assay involves adding NanoLuc luciferase and a cell-permeant prosubstrate to cells in culture. Viable cells reduce the proprietary prosubstrate to generate a substrate for NanoLuc luciferase. This substrate diffuses from cells into the surrounding culture medium, where it is rapidly used by the NanoLuc Enzyme to produce a luminescent signal. The signal correlates with the number of viable cells, making the assay well suited for cytotoxicity studies.
Tox21 Assay Protocol Summary:
The mixture of HepG2 cell suspension and reagents were dispensed at 600cells/6 ul/well in 1536-well tissue culture treated black solid bottom plates using a Multidrop dispenser. After the assay plates were incubated at a 37 C/5% CO2 incubator for 5 hours, 23 nL of compounds dissolved in DMSO, positive and negative controls was transferred to the assay plate by a pintool work station. The plates were incubated at 37 C for 40 hours. The luminescence intensity were measured at 0h, 8h, 16h, 24h, 32h and 40h time points using ViewLux plate reader during compound treatment.
Potency is the fitted concentration of half-maximal effect.

Row | SMILES | Potency
1 | ON(Cc1ccccc1)Cc1ccccc1 | inactive
2 | CC1=CC(O)CC(C)(C)C1 (stereo not given) | inactive
3 | CC(=O)OCC(=O)[C@H]1CC[C@H]2[C@@H]3CCC4=CC(=O)CC[C@]4(C)[C@H]3CC[C@]12C | inactive
4 | O=C(O)c1ccc(CO)o1 | inactive
5 | O=C(O)c1ccccc1NCCc1ccccc1 | inactive
6 | CC(=O)Nc1ccccc1C | inactive
7 | CCCCOC(=O)CCS | inactive
8 | CCOC(=O)OCC | inactive
9 | Cc1ccc(Nc2nccc(N(C)c3ccc4c(C)n(C)nc4c3)n2)cc1S(N)(=O)=O | inactive
10 | COC(=O)CC(=O)C(C)(C)C | inactive
11 | CCC(=O)OC/C=C/c1ccccc1 | inactive
12 | CC(C)CCCC(=O)O | inactive
13 | CCCOc1ccc(S(=O)(=O)N2CCN(CC)CC2)cc1-c1nc2c(CC)n(Cc3ccccn3)nc2c(=O)[nH]1 | inactive
14 | Cc1cc(O)c2c(O)c3c(O)cccc3cc2c1 | inactive
15 | COCC(O)CO (stereo not given) | inactive
16 | CCCC1C(CC)=CC(CC)=CN1c1ccccc1 (stereo not given) | inactive
17 | Cc1oncc1C(=O)Nc1ccc(C(F)(F)F)cc1 | inactive
18 | COc1ccccc1N=Nc1c(S(=O)(=O)O)cc2cc(S(=O)(=O)O)cc(NC(C)=O)c2c1O | inactive
19 | C/C=C/C=C/CCCCCCCO | inactive
20 | NC(=O)Nc1ccc(Cl)cc1 | inactive

Row | SMILES | Potency
21 | O=C(O)C(Cc1cc(I)c(O)c(I)c1)c1ccccc1 (stereo not given) | inactive
22 | CN(C(=O)C(Cl)Cl)c1ccc(OC(=O)c2ccco2)cc1 | inactive
23 | CC(=O)N(c1onc(C)c1C)S(=O)(=O)c1ccc(N)cc1 | inactive
24 | CCCOC(=O)c1ccc(C(=O)OCCC)nc1 | inactive
25 | O=C(N[C@@H](c1ccccc1)[C@@H]1CCCCN1)c1cccc(C(F)(F)F)c1Cl | 43.6 µM (active)
26 | C[C@@H]1C[C@H]2[C@@H]3CCC4=CC(=O)C=C[C@]4(C)[C@@]3(F)[C@@H](O)C[C@]2(C)[C@@]1(O)C(=O)CO | inactive
27 | c1ccc(COCc2ccccc2)cc1 | inactive
28 | COc1ccc(C(=O)c2cccc(O)c2)c(OC)c1 | inactive
29 | COC(=O)c1cc(S(N)(=O)=O)ccc1OC | inactive
30 | CC(C)CCCCCCOC(=O)CCCCC(=O)OCCCCCCC(C)C | inactive
31 | CCCCC(CC)COC(=O)COc1ccc(Cl)cc1C (stereo not given) | inactive
32 | CCCCCCCCCOC(C)=O | inactive
33 | O=C1NCCN1 | inactive
34 | N#C/C(=C1\SCC(c2ccccc2Cl)S1)n1ccnc1 (stereo not given) | inactive
35 | COc1cc2c(cc1OC)-c1cc(=Nc3c(C)cc(C)cc3C)n(C)c(=O)n1CC2 | inactive
36 | CC(=O)[C@H]1CC[C@H]2[C@@H]3C[C@H](C)C4=CC(=O)CC[C@]4(C)[C@H]3[C@@H](O)C[C@]12C | inactive
37 | COC(OC)(C(=O)c1ccccc1)c1ccccc1 | inactive
38 | Cc1ccc(/C=N/n2c(-c3ccccc3)csc2=S)cc1 | inactive
39 | CC(COc1ccc(C(C)(C)C)cc1)OS(=O)OCCCl (stereo not given) | inactive
40 | CC(C)C(OC(=O)c1ccccc1)C(C)(C)COC(=O)c1ccccc1 (stereo not given) | inactive
